# This is one part of a sample in which the strongest signals are shown more often than they occur.
# B1: NPA (Narcissus pseudonarcissus), C0HM45 (protein)
# chain: DNILYSGETLSPGEFLNNGRYVFIMQEDCNLVLYDVDKPIWATNTGGLDRRCHLSMQSDGNLVVYSPRNNPIWASNTGGENGNYVCVLQKDRNVVIYGTARWATGTNIH
# Tests used:
# Test in all cases: glycan array binding signal (z-score within array); higher = stronger binding
# Details in all cases: glycan notation: IUPAC condensed, linker removed
# [1] = target: Fuc(a1-2)Gal(b1-3)GlcNAc(b1-3)[Fuc(a1-2)Gal(b1-3)GlcNAc(b1-6)]GalNAc
# In short: (§1)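 From the Consortium for Functional Glycomics database, 3228 arrays were curated, keeping only those whose protein sequence was available. Binding is given as a within-array Z-score averaged across arrays sharing a protein sequence and across linkers. Negative Z-scores can be read as non-binding.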
# [2] = target: Fuc(a1-2)Gal(b1-3)GlcNAc(b1-3)[Neu5Ac(a2-6)Gal(b1-4)GlcNAc(b1-6)]Gal(b1-4)Glc
# In short: as §1
# [3] = target: Fuc(a1-2)[Gal(a1-3)]Gal(b1-4)GlcNAc
# In short: as §1
# [4] = target: Fuc(a1-2)[Gal(a1-3)]Gal(b1-4)GlcNAc(b1-2)Man
# In short: as §1
# [5] = target: Fuc(a1-3)[Gal(b1-4)]GlcNAc(b1-2)Man
# In short: as §1
# Gal(a1-3)Gal(b1-3)GlcNAc = target: Gal(a1-3)Gal(b1-3)GlcNAc
# In short: as §1
# [6] = target: Gal(a1-3)Gal(b1-4)GlcNAc(b1-2)Man(a1-3)[Gal(a1-3)Gal(b1-4)GlcNAc(b1-2)Man(a1-6)]Man(b1-4)GlcNAc(b1-4)GlcNAc
# In short: as §1
# [7] = target: Gal(a1-3)Gal(b1-4)[Fuc(a1-3)]GlcNAc(b1-2)Man(a1-3)[Gal(a1-3)Gal(b1-4)[Fuc(a1-3)]GlcNAc(b1-2)Man(a1-6)]Man(b1-4)GlcNAc(b1-4)GlcNAc
# In short: as §1
# Gal(a1-6)Glc = target: Gal(a1-6)Glc
# In short: as §1
# [8] = target: Gal(b1-3)GalNAc(b1-3)Gal(a1-4)Gal(b1-4)Glc
# In short: as §1
# [9] = target: Gal(b1-3)GlcNAc(b1-3)Gal(b1-3)GlcNAc
# In short: as §1
# [10] = target: Gal(b1-3)GlcNAc(b1-6)GalNAc
# In short: as §1
# [11] = target: Gal(b1-3)GlcNAc(b1-6)[Gal(b1-3)]GalNAc
# In short: as §1
# [12] = target: Gal(b1-4)GlcNAc(b1-2)Man(a1-3)[Gal(b1-4)GlcNAc(b1-2)Man(a1-6)]Man(b1-4)GlcNAc(b1-4)GlcNAc
# In short: as §1
# [13] = target: Gal(b1-4)GlcNAc(b1-2)Man(a1-3)[Gal(b1-4)GlcNAc(b1-2)Man(a1-6)][Gal(b1-4)GlcNAc(b1-4)]Man(b1-4)GlcNAc(b1-4)[Fuc(a1-6)]GlcNAc
# In short: as §1
# [14] = target: Gal(b1-4)GlcNAc(b1-2)Man(a1-3)[Man(a1-6)]Man(b1-4)GlcNAc(b1-4)GlcNAc
# In short: as §1
# [15] = target: Gal(b1-4)GlcNAc(b1-2)Man(a1-6)[Man(a1-3)]Man(b1-4)GlcNAc(b1-4)GlcNAc
# In short: as §1
# [16] = target: Gal(b1-4)GlcNAc(b1-2)[Gal(b1-4)GlcNAc(b1-6)]Man(a1-6)[GlcNAc(b1-4)][Gal(b1-4)GlcNAc(b1-2)[Gal(b1-4)GlcNAc(b1-4)]Man(a1-3)]Man(b1-4)GlcNAc(b1-4)[Fuc(a1-6)]GlcNAc
# In short: as §1
# [17] = target: Gal(b1-4)GlcNAc(b1-3)Gal(b1-4)GlcNAc(b1-2)Man(a1-3)[Gal(b1-4)GlcNAc(b1-3)Gal(b1-4)GlcNAc(b1-2)Man(a1-6)]Man(b1-4)GlcNAc(b1-4)GlcNAc
# In short: as §1
# [18] = target: Gal(b1-4)GlcNAc(b1-3)Gal(b1-4)GlcNAc(b1-2)[Gal(b1-4)GlcNAc(b1-3)Gal(b1-4)GlcNAc(b1-6)]Man(a1-6)[Gal(b1-4)GlcNAc(b1-3)Gal(b1-4)GlcNAc(b1-2)Man(a1-3)]Man(b1-4)GlcNAc(b1-4)GlcNAc
# In short: as §1
# [19] = target: Gal(b1-4)GlcNAc(b1-3)Gal(b1-4)[Fuc(a1-3)]GlcNAc(b1-3)Gal(b1-4)[Fuc(a1-3)]GlcNAc
# In short: as §1
# [20] = target: Gal(b1-4)GlcNAc(b1-3)[Gal(b1-4)GlcNAc(b1-6)]GalNAc
# In short: as §1
# [21] = target: Gal(b1-4)GlcNAc(b1-6)[Gal(b1-4)GlcNAc(b1-3)]GalNAc
# In short: as §1
# GalNAc(b1-3)GalNAc = target: GalNAc(b1-3)GalNAc
# In short: as §1
# GalNAc(b1-4)Gal(b1-4)Glc = target: GalNAc(b1-4)Gal(b1-4)Glc
# In short: as §1
# [22] = target: Glc(a1-4)Glc(a1-4)Glc(a1-4)Glc
# In short: as §1
# Glc(b1-4)Glc = target: Glc(b1-4)Glc
# In short: as §1
# GlcA(b1-3)Gal = target: GlcA(b1-3)Gal
# In short: as §1
# [23] = target: GlcNAc(a1-4)Gal(b1-3)GlcNAc
# In short: as §1
# [24] = target: GlcNAc(b1-2)[GlcNAc(b1-4)]Man(a1-3)[GlcNAc(b1-2)Man(a1-6)]Man(b1-4)GlcNAc(b1-4)GlcNAc
# In short: as §1
# [25] = target: GlcNAc(b1-3)[GlcNAc(b1-6)]GalNAc
# In short: as §1
# [26] = target: GlcNAc(b1-4)GlcNAc(b1-4)GlcNAc
# In short: as §1
# [27] = target: GlcNAc(b1-4)[GlcNAc(b1-6)]GalNAc
# In short: as §1
# [28] = target: Man(a1-2)Man(a1-2)Man(a1-3)Man
# In short: as §1
# [29] = target: Man(a1-2)Man(a1-3)[Man(a1-2)Man(a1-6)]Man(a1-6)[Man(a1-2)Man(a1-2)Man(a1-3)]Man(b1-4)GlcNAc(b1-4)GlcNAc
# In short: as §1
# [30] = target: Man(a1-2)Man(a1-3)[Man(a1-6)]Man(a1-6)[Man(a1-2)Man(a1-3)]Man(b1-4)GlcNAc(b1-4)GlcNAc
# In short: as §1
# [31] = target: Man(a1-2)Man(a1-6)[Man(a1-3)]Man(a1-6)[Man(a1-2)Man(a1-2)Man(a1-3)]Man(b1-4)GlcNAc(b1-4)GlcNAc
# In short: as §1
# Man(a1-3)[Man(a1-6)]Man = target: Man(a1-3)[Man(a1-6)]Man
# In short: as §1
# [32] = target: Man(a1-3)[Man(a1-6)]Man(a1-6)[Man(a1-2)Man(a1-3)]Man(b1-4)GlcNAc(b1-4)GlcNAc
# In short: as §1
# [33] = target: Man(a1-3)[Man(a1-6)]Man(a1-6)[Man(a1-3)]Man
# In short: as §1
# [34] = target: Man(a1-3)[Man(a1-6)]Man(a1-6)[Man(a1-3)]Man(b1-4)GlcNAc(b1-4)GlcNAc
# In short: as §1
# [35] = target: Man(a1-3)[Man(a1-6)]Man(b1-4)GlcNAc(b1-4)GlcNAc
# In short: as §1
# [36] = target: Man(a1-3)[Man(a1-6)]Man(b1-4)GlcNAc(b1-4)[Fuc(a1-6)]GlcNAc
# In short: as §1
# Man(b1-4)GlcNAc = target: Man(b1-4)GlcNAc
# In short: as §1
# [37] = target: Neu5Ac(a2-3)Gal(b1-3)GlcNAc(b1-2)Man
# In short: as §1
# [38] = target: Neu5Ac(a2-3)Gal(b1-3)GlcNAc(b1-3)Gal(b1-4)GlcNAc
# In short: as §1
# [39] = target: Neu5Ac(a2-3)Gal(b1-3)GlcNAc(b1-3)GalNAc
# In short: as §1
# [40] = target: Neu5Ac(a2-3)Gal(b1-3)GlcNAc6S
# In short: as §1
# [41] = target: Neu5Ac(a2-3)Gal(b1-4)GlcNAc
# In short: as §1
# [42] = target: Neu5Ac(a2-3)Gal(b1-4)GlcNAc(b1-3)Gal(b1-4)GlcNAc(b1-3)Gal(b1-4)GlcNAc
# In short: as §1
# [43] = target: Neu5Ac(a2-3)Gal(b1-4)[Fuc(a1-3)]GlcNAc(b1-3)Gal
# In short: as §1
# [44] = target: Neu5Ac(a2-3)Gal6S(b1-4)[Fuc(a1-3)]GlcNAc
# In short: as §1
# [45] = target: Neu5Ac(a2-6)Gal(b1-3)GlcNAc(b1-3)[Gal(b1-4)GlcNAc(b1-6)]Gal(b1-4)Glc
# In short: as §1
# [46] = target: Neu5Ac(a2-6)Gal(b1-4)GlcNAc(b1-2)Man(a1-6)[Man(a1-3)]Man(b1-4)GlcNAc(b1-4)GlcNAc
# In short: as §1
# [47] = target: Neu5Ac(a2-8)Neu5Ac(a2-8)Neu5Ac
# In short: as §1
# [48] = target: Neu5Ac(b2-6)Gal(b1-4)GlcNAc
# In short: as §1
# [49] = target: Neu5Gc(a2-8)Neu5Gc(a2-3)Gal(b1-4)GlcNAc(b1-3)Gal(b1-4)GlcNAc
# In short: as §1
binder,measurement,setting,value
B1,glycan array binding signal (z-score),[1],-0.124
same,glycan array binding signal (z-score),[2],-0.142
same,glycan array binding signal (z-score),[3],-0.152
same,glycan array binding signal (z-score),[4],-0.132
same,glycan array binding signal (z-score),[5],-0.131
same,glycan array binding signal (z-score),Gal(a1-3)Gal(b1-3)GlcNAc,-0.133
same,glycan array binding signal (z-score),[6],2.1
same,glycan array binding signal (z-score),[7],-0.056
same,glycan array binding signal (z-score),Gal(a1-6)Glc,-0.147
same,glycan array binding signal (z-score),[8],-0.135
same,glycan array binding signal (z-score),[9],-0.148
same,glycan array binding signal (z-score),[10],-0.144
same,glycan array binding signal (z-score),[11],-0.051
same,glycan array binding signal (z-score),[12],0.602
same,glycan array binding signal (z-score),[13],-0.143
same,glycan array binding signal (z-score),[14],1.71
same,glycan array binding signal (z-score),[15],3.12
same,glycan array binding signal (z-score),[16],-0.141
same,glycan array binding signal (z-score),[17],0.034
same,glycan array binding signal (z-score),[18],-0.104
same,glycan array binding signal (z-score),[19],-0.144
same,glycan array binding signal (z-score),[20],-0.201
same,glycan array binding signal (z-score),[21],-0.141
same,glycan array binding signal (z-score),GalNAc(b1-3)GalNAc,-0.153
same,glycan array binding signal (z-score),GalNAc(b1-4)Gal(b1-4)Glc,-0.129
same,glycan array binding signal (z-score),[22],-0.139
same,glycan array binding signal (z-score),Glc(b1-4)Glc,-0.152
same,glycan array binding signal (z-score),GlcA(b1-3)Gal,-0.148
same,glycan array binding signal (z-score),[23],-0.152
same,glycan array binding signal (z-score),[24],-0.076
same,glycan array binding signal (z-score),[25],-0.147
same,glycan array binding signal (z-score),[26],-0.122
same,glycan array binding signal (z-score),[27],-0.146
same,glycan array binding signal (z-score),[28],0.268
same,glycan array binding signal (z-score),[29],0.144
same,glycan array binding signal (z-score),[30],2.38
same,glycan array binding signal (z-score),[31],1.83
same,glycan array binding signal (z-score),Man(a1-3)[Man(a1-6)]Man,5.21
same,glycan array binding signal (z-score),[32],5.6
same,glycan array binding signal (z-score),[33],2.47
same,glycan array binding signal (z-score),[34],5.37
same,glycan array binding signal (z-score),[35],10.1
same,glycan array binding signal (z-score),[36],5.34
same,glycan array binding signal (z-score),Man(b1-4)GlcNAc,-0.151
same,glycan array binding signal (z-score),[37],-0.122
same,glycan array binding signal (z-score),[38],-0.153
same,glycan array binding signal (z-score),[39],-0.14
same,glycan array binding signal (z-score),[40],-0.124
same,glycan array binding signal (z-score),[41],-0.154
same,glycan array binding signal (z-score),[42],-0.151
same,glycan array binding signal (z-score),[43],-0.162
same,glycan array binding signal (z-score),[44],-0.158
same,glycan array binding signal (z-score),[45],-0.144
same,glycan array binding signal (z-score),[46],3.41
same,glycan array binding signal (z-score),[47],-0.156
same,glycan array binding signal (z-score),[48],-0.154
same,glycan array binding signal (z-score),[49],-0.146
